# Screens from PubChem.
# Sampled rows, rich in hits. Any-hit rate of the full collection: about 4.1%.
# BoNT A protease: BoNT A light chain protease inhibition; hit rate 0.17% among 360,000; inhibition, % at 10 µM; multiplex microsphere protease substrate cleavage, flow cytometry; also: plate controls were buffer without enzyme for full effect and enzyme alone for no effect
# MazEF act: MazEF (E. coli) toxin RNase activation; P0AE70; hit rate 0.32% among 350,000; FAM/BHQ RNA-DNA oligo cleavage fluorescence, 5 h; activation, % at 20 µM; in the data active = activation above about 50%
# Target sequence (P0AE70 whole entry, looked up): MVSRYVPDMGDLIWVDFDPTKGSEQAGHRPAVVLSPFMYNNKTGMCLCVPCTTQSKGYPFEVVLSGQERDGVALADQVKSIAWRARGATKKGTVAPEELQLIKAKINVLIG
# Anthrax LF inh2: anthrax lethal factor protease inhibition. inhibition, % at 10 µM. P15917. AID 588501. hit rate 0.12% among 360,000. multiplex microsphere protease cleavage assay, LF; also: plate controls were buffer without enzyme for full effect and enzyme alone for no effect
# DUSP3 inh: inhibitors of human VHR1 phosphatase (DUSP3); AID 1654; recombinant VHR phosphatase, pNPP absorbance; inhibition, % at 13.3 µM; hit rate 0.52% among 290,000; in the data active = inhibition above about 50%
# Target sequence (P51452 whole entry, looked up): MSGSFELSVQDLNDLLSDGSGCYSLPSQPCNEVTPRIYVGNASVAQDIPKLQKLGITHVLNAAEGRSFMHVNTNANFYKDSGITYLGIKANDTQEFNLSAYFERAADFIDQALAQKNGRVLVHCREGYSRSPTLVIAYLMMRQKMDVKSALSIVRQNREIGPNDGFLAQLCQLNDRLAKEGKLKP
# Autofluor counter: flagged as autofluorescent in microsphere protease counterscreen; compound autofluorescence counterscreen, microsphere flow cytometry; hits give high values; fluorescence intensity (concentration not given with the values); hit rate 3.1% among 360,000; AID 624483; in the data active = fluorescence intensity above about 16000; inconclusive = no clear call, values can overlap the other calls
# BoNT-F LC inh: inhibitors of Botulinum neurotoxin F light chain protease. Multiplex microsphere protease cleavage assay, flow cytometry. AID 588497. inhibition, % at 10 µM. hit rate 0.22% among 360,000; in the data active = inhibition above about 35%, passing the limit was not always enough; inconclusive = no clear call, values can overlap the other calls; also: plate controls were buffer without enzyme for full effect and enzyme alone for no effect
# Starred values were filed as active, the others as inactive; ? = inconclusive; nt = no result shown. Rule as the data show it, unless noted: active = inhibition above about 30%; inconclusive = no clear call, values can overlap the other calls; inactive = below that.
SMILES,BoNT A protease,MazEF act,Anthrax LF inh2,DUSP3 inh,Autofluor counter,BoNT-F LC inh
Cc1ccc(S(=O)(=O)N2C[C@]3(O)C[C@@H]4C(=O)N(c5ccccc5)C(=O)[C@@H]4C[C@]3(OC(=O)NC3CCCC3)C2)cc1,0.5,5.1,-6.8,nt,5248,-7.7
CC(C)C(NCc1c(Cl)cccc1Cl)C(=O)O (configuration not stated),4.7,2.4,-0.7,17.6,21266*,6.7
O=C(Cn1cncn1)N/N=C/c1cccc2ccccc12,0.3,-7.4,-1.3,-11.3,2178,0.6
NC(=O)c1ccccc1NC(=O)NC1CCCCC1,?,-2.1,-3.3,16.1,22128*,-1.0
CCCn1c(SCC(=O)NC(C)(C)C)nnc1-c1ccco1,0.7,3.5,-6.8,53.0*,4753,-9.8
CCOc1cccc(-c2cc(C(=O)N3N=C(C)CC3(O)C(F)F)c3ccccc3n2)c1 (configuration not stated),0.2,5.6,5.5,24.5,4253,-0.9
COc1ccc([C@@H]2CC(=O)[C@@H]3CN(S(=O)(=O)c4ccc(C)cc4)[C@H](c4cccc(Cl)c4)C[C@@H]3N2S(=O)(=O)c2ccccc2)cc1,-0.3,nt,-5.7,nt,5698,-10.0
NNc1ccc([N+](=O)[O-])c2[nH][nH]c(=O)c12,-1.4,0.4,-7.7,nt,2791,-10.1
CCn1cc(Cl)c(C(=O)N2N=C3/C(=C/c4cccs4)CCCC3C2c2cccs2)n1 (configuration not stated),-0.2,7.2,0.5,22.2,23292*,-3.7
CCC(C)NCCOCCOc1ccccc1-c1ccccc1 (configuration not stated),-0.4,6.9,-5.0,6.2,23087*,-4.6
COc1ccc(/C=C/C(=O)c2ccc(Cl)s2)cc1O,0.8,3.5,-5.0,-1.8,9061,-2.0
C(=Cc1c[nH]c2ccccc12)c1ccc2ccccc2n1,-1.5,6.1,-13.5,nt,5756,-2.5
CCN(CC)CCN(C)C(=O)c1[nH]c(C(F)(F)F)nc1-c1ccccc1,0.8,nt,2.4,nt,4548,-5.6
Cc1ccc(Oc2nnc(-c3ccccc3)c3ccccc23)cc1,5.7,4.3,-3.7,40.7,21278*,6.4
CCOC(=O)C(Cc1ccccc1)NC(=O)Cn1nnc(-c2ccccc2)n1 (configuration not stated),-3.3,4.1,3.7,-11.3,20857*,-2.2
OCC1(CCc2ccccc2)CCCN(C/C=C/c2ccccc2)C1 (configuration not stated),-4.1,2.2,-8.5,57.0*,4942,-42.1
Cc1ccc(OCC(=O)O)c(O)c1,-0.1,6.2,-1.0,nt,3480,7.5
CC1(C)Cc2ccccc2-c2nnc(-c3ccccc3)n21,2.3,1.6,3.4,-7.5,22143*,1.1
COc1ccc(CN2CCN(C3CCSCC3)CC2CCO)c(C)c1C (configuration not stated),0.6,7.4,2.0,-23.3,3850,-2.0
C=CCNC(=O)N1C2=NC(C(=O)OC)=C(C(=O)OC)[C@@H]3N(Cc4ccccc4)c4ccccc4[C@]23C[C@H]1C(=O)OC,0.0,-3.4,1.6,nt,3565,-0.4
COC(=O)c1ccc2nc(C)c(C)nc2c1,?,-7.2,-1.5,-2.0,20620*,-0.3
Cc1cc(NC(=O)c2cc(-c3ccco3)on2)n(-c2ccccc2)n1,-0.7,19.9,-2.8,13.3,23364*,-0.5
CC1(c2nc3ccccc3[nH]2)c2ccccc2C(=O)N1C1CC1 (configuration not stated),0.2,nt,-7.0,nt,5003,7.9
O=C1N=c2ccccc2=C1c1c(O)[nH]c2c(C(F)(F)F)cccc12,3.0,3.3,-4.5,9.8,3313,-7.4
CC(C)c1ccc(-c2nnn(CCC#N)n2)cc1,-1.2,5.6,-0.4,18.6,4987,-5.1
SMILES,BoNT A protease,MazEF act,Anthrax LF inh2,DUSP3 inh,Autofluor counter,BoNT-F LC inh
CC(C)(C)c1ccc(NC(=O)c2ccc(=O)[nH]n2)cc1,2.0,12.4,10.2,nt,3449,-2.0
COc1ccc(-c2noc(Cn3cc(S(=O)(=O)N4CCCC4)ccc3=O)n2)cc1,1.0,-1.1,-4.9,nt,?,6.9
C#CCNc1c(C)c(C)nc2ncnn12,-3.8,5.0,-1.4,-9.6,24659*,-5.6
COC(=O)c1ccc2c(=O)n(NC(=O)C(c3ccccc3)c3ccccc3)c(=S)[nH]c2c1,?,-6.1,2.1,2.1,16293*,-2.4
CCCCNC(=O)N(O)C1N(/N=C/c2ccccc2OC)C(=S)SC1(C)C (configuration not stated),-0.7,3.7,-7.4,10.4,3477,61.7*
O=c1[nH]cc(F)c(=O)n1C1OC(CO)C(O)C1O (configuration not stated),0.1,nt,1.8,nt,5978,-1.2
CN(C)NC(=S)Nc1ccc2nc(-c3ccccn3)c(-c3ccccn3)nc2c1,1.9,-20.6,3.8,7.2,3274,-3.7
C[C@H](NC(=O)c1cc2c(cn1)[nH]c1ccccc12)C(=O)O,-2.3,-1.2,-2.7,57.3*,4039,8.3
O=C(NCc1cccnc1)Nc1ccc(Br)cc1,0.5,3.3,-1.4,52.8*,4464,-4.7
COc1cccc(NC(=O)CSc2nc3c(c(-c4ccco4)c2C#N)CCCC3)c1,?,-36.5,-5.6,19.7,23093*,1.0
Cc1c(C)n(C)c2ccc(C(=O)NCCN3CCOCC3)cc12,2.1,-1.2,1.2,9.1,4168,-3.6
CCN(CC)S(=O)(=O)c1cccc(NC(=O)Nc2cccc(C(F)(F)F)c2)c1,-5.7,6.4,-4.3,11.6,21515*,-10.7
COc1cc(C2=NOC(C(=O)Nc3ccc4c(c3)OCO4)C2)cc(OC)c1OC (configuration not stated),1.4,7.4,-11.9,-9.3,3272,-33.0
COc1ccc(NC(=O)c2ccc(-n3cccn3)nc2)cc1,1.5,3.8,-1.5,22.8,22260*,5.5
COc1cccc(C2C(C(=O)Nc3ccc(C)cc3C)=C(C)Nc3ncnn32)c1OC (configuration not stated),1.3,11.6,-2.1,9.9,19983*,1.6
Cc1ccc(N(Cc2ccccc2)C(=O)c2ccc(F)c(S(=O)(=O)N3CCOCC3)c2)cc1,-9.0,-0.8,-5.2,nt,5863,-25.1
COc1cc(CN2C(=O)NC(=O)C3(Cc4cc(C)ccc4N(C)C3)C2=O)cc(OC)c1 (configuration not stated),-0.5,-10.1,-1.9,22.1,22009*,-1.8
CCOC(=O)C(=CNc1cc(Cl)c(-c2ccco2)c(Cl)c1)C(=O)OCC,0.6,-6.6,2.6,8.5,4271,?
O=C(CSc1nc2ccccc2c(=O)n1NC(=O)c1ccccc1)c1ccc(Cl)cc1,?,2.7,-0.9,28.7,19026*,5.1
CN(C(=O)COC(=O)c1cccc(S(=O)(=O)N2CCOCC2)c1)C1CCS(=O)(=O)C1 (configuration not stated),-0.2,0.7,5.0,nt,6971,-3.5
N#Cc1ccccc1NC(=O)COC(=O)c1c[nH]c2ccccc12,nt,10.2,nt,nt,nt,nt
Cc1ccc(OCCCCn2cnc3ccccc32)c(C)c1,0.4,-6.2,-14.2,55.3*,?,-4.5
COC(=O)c1sc(NC(=O)c2cc3c(s2)CCCC3)nc1C,-4.4,9.9,0.1,13.4,25221*,-7.8
Cc1ccc(C(=O)Nc2ccc(Br)cc2)cc1S(=O)(=O)Nc1ccccn1,-0.2,124.5*,-1.3,-13.0,8887,-4.9
